Source: PubChem BioAssay (National Center for Advancing Translational Sciences (NCATS))
Shown are actives, neighbours in structure and some others; about 2.4% of the full set was active somewhere.
POLK inh = blocks human DNA polymerase kappa activity | Q9UBT6 | purified Pol kappa, fluorescent DNA synthesis assay, 10 min | Potency, µM (top dose mostly 107 µM), inactives show at the highest dose activity, negative = inhibition, actives largely listed as inhibitors | actives 0.53% (n = 400,000) | AID 588579; further: on the % scale 0 is the no-effect control and ±100 the full control effect
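Here, compound and 10 nM enzyme are combined for 15 min at room temperature; adding 50 nM substrate (final) starts DNA synthesis, tracked by fluorescence at 0 and 10 min against buffer-only wells.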
TDP1 block = TDP1 (human) enzyme inhibition. actives 0.28% (n = 350,000). recombinant TDP1, AlphaScreen DNA substrate cleavage. Potency, µM (top dose mostly 130 µM), for the others: at the top dose activity change, negative = inhibition, hits mostly inhibitors. Q9NUW8; further: on the % scale 0 is the no-effect control and ±100 the full control effect; nearly all actives have a fitted effect of over 40% in size
Target sequence (Q9NUW8 whole entry, looked up): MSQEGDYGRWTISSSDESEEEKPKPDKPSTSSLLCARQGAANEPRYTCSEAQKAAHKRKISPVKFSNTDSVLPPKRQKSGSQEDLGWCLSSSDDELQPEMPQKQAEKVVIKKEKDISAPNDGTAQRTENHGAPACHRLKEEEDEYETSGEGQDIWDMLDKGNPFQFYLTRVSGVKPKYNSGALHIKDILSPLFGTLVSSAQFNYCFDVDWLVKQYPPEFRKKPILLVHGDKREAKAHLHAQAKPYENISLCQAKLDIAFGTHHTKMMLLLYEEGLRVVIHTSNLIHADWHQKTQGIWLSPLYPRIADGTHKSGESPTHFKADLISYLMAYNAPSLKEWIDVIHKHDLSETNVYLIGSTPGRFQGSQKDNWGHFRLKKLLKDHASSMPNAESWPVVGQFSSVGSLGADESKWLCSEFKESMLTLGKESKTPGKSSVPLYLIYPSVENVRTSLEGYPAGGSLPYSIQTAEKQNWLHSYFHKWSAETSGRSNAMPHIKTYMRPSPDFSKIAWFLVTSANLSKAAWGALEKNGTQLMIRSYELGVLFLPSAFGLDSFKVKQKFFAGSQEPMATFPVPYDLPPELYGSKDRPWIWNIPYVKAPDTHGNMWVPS
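AlphaScreen read-out: signal falls as enzyme removes the 3' tyrosine-FITC from a 5'-biotinylated DNA oligo (15 nM, 5 min, RT). Enzyme was E. coli-made recombinant Tdp1 at 1 nM, exposed to compound for 15 min beforehand; beads 10 ug/ml, 10 min.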
FEN1 inhibitor = inhibitors of human flap endonuclease 1 | P39748 | Recombinant FEN1 flap cleavage, fluorescence, 15 min | Potency, µM (highest dose often 114 µM), inactives show at the top dose activity change, negative = inhibition, hits mostly inhibitors | actives 0.35% (n = 390,000) | AID 588795; further: on the % scale 0 is the no-effect control and ±100 the full control effect; nearly all actives have a fitted effect of over 65% in size
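Potency values derive from four-parameter Hill fits of normalized qHTS data. The reaction used 10 nM FEN1 preincubated 15 min at room temperature with compound, then 50 nM DNA substrate, read at 0 and 15 min.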
POLI inh = DNA polymerase iota (human) inhibition; Q9UNA4; Pol iota fluorescent replication assay, 10 min; Potency, µM (doses to about 115 µM), for the others: at the top dose activity, negative = inhibition, usual class: inhibitors; actives 1% (n = 390,000)
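Pol iota at 10 nM preincubated 15 min with compounds at room temperature; reaction started with fluorescent substrate, 50 nM final. Fluorescence read kinetically at 0 and 10 min; buffer-only wells as negative control.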
Pol beta inh = inhibitors of human DNA polymerase beta | P06746 | Pol beta primer extension/strand displacement, fluorescence kinetic | Potency, µM (highest dose often 114 µM), for inactives: top-dose activity change, negative = inhibition, hits mostly inhibitors | actives 1.3% (n = 340,000) | AID 485314; further: on the % scale 0 is the no-effect control and ±100 the full control effect
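Pol beta (10 nM) was preincubated with compound for 15 min at room temperature. The reaction was then started with 50 nM substrate and read immediately and after a further 10 min at room temperature.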
POLH inh = blocks human DNA polymerase eta activity | Q9Y253 | recombinant Pol eta, fluorescent DNA replication assay | Potency, µM (doses to about 114 µM), without a hit: at the highest dose activity change, negative = inhibition, actives largely listed as inhibitors | actives 1.2% (n = 390,000) | AID 588591; further: on the % scale 0 is the no-effect control and ±100 the full control effect
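Fluorescent replication assay: 50 nM final substrate added after a 15 min room-temperature compound preincubation with 10 nM enzyme. Signal taken at 0 min and again at 10 min.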
Active calls of the source: *; ? = inconclusive; . = no result given; [ ] = remark or other dose. The call rests on the fitted dose curve; in most records, active means well fitted curve in the direction sought with a large enough effect; inconclusive means small, poorly fitted or top-dose-only effect, or another doubt; inactive means no such curve, though single readings can be large; an effect the other way counts as inactive or inconclusive. Potency means the concentration at half of the fitted maximal effect.

SMILES | POLK inh | TDP1 block | FEN1 inhibitor | POLI inh | Pol beta inh | POLH inh
COc1ccc(C2=NOC3(CC(=O)N(c4ccc5ccccc5c4)C3=O)C2)c(OC)c1 (configuration not stated) | -43.8% | . | -3.3% | ? | 50.1µM* | -22.8%
c1cncc(-c2nc(-n3ccnc3)c3ccccc3n2)c1 | 2.9%[60.1 µM] | . | . | . | . | .
COc1cccc(/C=C/C(=O)OCC(=O)NCc2ccco2)c1 | ? | 50.1µM* | 1.3% | ? | 44.7µM* | ?
CCOc1ccc(NC(=O)Cn2sc3nc(C)cc(C)c3c2=O)cc1 | -12.5% | 0.0% | 89.1µM* | ? | 1.4% | -13.4%
COc1cc(/C=N/NC(=O)COc2ccc([N+](=O)[O-])cc2)ccc1OCC(=O)N1CCOCC1 | -15.7% | . | 5.4% | -7.8% | 17.8µM* | -1.2%
Cc1ccc(OCC(=O)Nc2ccc(NC(=O)c3ccco3)cc2)c(C)c1 | -6.5% | 8.3% | -1.5% | ? | 28.2µM* | ?
O=C(OCC1OC(n2ncc(=O)[nH]c2=O)C(OC(=O)c2ccccc2)C1OC(=O)c1ccccc1)c1ccccc1 (configuration not stated) | ? | . | -19.0% | ? | ? | 89.1µM*
COc1ccc(C(=O)Nc2cccnc2Cl)cc1OC | -9.9% | . | -5.3% | 5.6% | ? | -12.0%
COC(=O)c1ccc(NC(=O)CC2C(=O)N(c3ccccc3)C(=O)N2C2CCCC2)cc1 (configuration not stated) | -5.9%[60.1 µM] | 0.9% | -7.0% | 3.9% | -2.0% | -25.5%
Cc1ccc(/C=C2/C(=N)N3N=C(CC(=O)N4CCCC4)SC3=NC2=O)o1 | -27.1% | -0.9% | 14.1% | ? | 1.8% | -15.5%
O=C(Nc1cc([N+](=O)[O-])ccc1O)c1cccc([N+](=O)[O-])c1 | -3.9% | . | 25.6% | 4.8% | -17.5% | -6.3%
O=C1/C(=C/c2cccnc2)SC(=NCc2ccccc2)N1Cc1ccccc1 | 9.5% | -5.1% | -2.7% | -10.2% | 5.0% | -12.5%
O=C(Nc1nc(-c2ccco2)c(-c2ccco2)s1)c1ccc(F)cc1F | 50.1µM* | -5.7% | ? | ? | . | ?
Cc1ccc(CCNC(=O)c2cc3c(s2)-c2c(C)cccc2OC3)cc1 | -1.5% | -2.9% | 7.3% | 31.7% | 3.55µM* | ?
O=C(O)c1ccc(NC(=O)C2CC=CCC2C(=O)O)cc1 (configuration not stated) | -5.5% | . | -1.3% | 8.2% | -14.6% | -7.1%
Fc1ccc2[nH]c3c(N4CCc5ccccc5C4)ncnc3c2c1 | -10.9% | -10.6% | -1.2% | -13.7% | 14.1µM* | -16.6%
COc1ccc(-c2cc(=O)oc3c4c(ccc23)OCN(Cc2cccc(OC)c2)C4)cc1 | 2.4% | -1.2% | -16.8% | -16.6% | 24.7% | -19.4%
Cc1csc(CNc2ncnc3cc(-c4ccc5c(c4)OCO5)ccc23)n1 | . | -0.2% | . | . | . | .
O=C(Nc1cccc(F)c1)C1CCN(S(=O)(=O)c2ccc3[nH]c4c(c3c2)CCCCC4)CC1 | -12.8% | 10.5% | -11.7% | 3.8% | -4.4% | -20.1%
Oc1cccc(C=NCc2ccccc2)c1O | 14.1µM* | ? | ? | 7.94µM* | 3.55µM* | ?
Cc1nc2cnc(N3CCOCC3)nc2n(Cc2cccs2)c1=O | -9.0%[60.1 µM] | . | . | . | . | .
O=[N+]([O-])c1cccc2c(S(=O)(=O)N3CCOCC3)cccc12 | -26.1% | 20µM* | 10.7% | ? | ? | ?
CS(=O)(=O)c1ccc(C(=O)OCC(=O)N2CC(=O)Nc3ccccc32)cc1[N+](=O)[O-] | -2.6% | 0.7% | 8.7% | 50.1µM* | . | .
CCN(CC(=O)NC1CCS(=O)(=O)C1)S(=O)(=O)c1ccc(Br)cc1 (configuration not stated) | -6.0% | 0.6% | 8.9% | 9.8% | . | -14.8%
O=C(Nc1ccccc1C(=O)O)/C(=C/c1ccc([N+](=O)[O-])cc1)NC(=O)c1ccc(Br)o1 | -29.3% | ? | 0.3% | -17.8% | 28.2µM* | 39.8µM*
SMILES | POLK inh | TDP1 block | FEN1 inhibitor | POLI inh | Pol beta inh | POLH inh
CCOC(=O)c1ccc(NC(=O)c2cc3c(n(-c4ccc(C)cc4)c2=O)CC(C)(C)CC3=O)cc1 | 89.1µM* | . | 16.7% | ? | -3.8% | -18.7%
CN(C)c1cccc(S(=O)(=O)N2CCCN(S(=O)(=O)c3ccc4c(c3)OCCO4)CC2)c1 | . | 3.0% | . | . | . | .
Oc1ccc(/C=N/Nc2ccnc3cc(Cl)ccc23)c(O)c1O | 44.7µM* | 12.3% | 44.7µM* | ? | 14.1µM* | ?
Cc1ccc2c(c1)N(CC(=O)NCc1cccc(Cl)c1)C(=O)c1cccnc1O2 | -16.6%[60.1 µM] | -1.9% | -9.8% | 13.5% | ? | -21.2%
CNc1nnc(-c2cc3cc(Cl)ccc3oc2=O)s1 | -12.9% | 2.0% | -12.4% | -2.2% | ? | -9.5%
COc1ccccc1-c1nn2c(-c3ccccc3Cl)nnc2s1 | . | -5.1% | . | . | -7.7% | .
CCOc1ccc(NC(=O)CN2C(=O)c3ccccc3Sc3ccc(C(=O)OC)cc32)cc1 | -0.7%[60.1 µM] | 3.0% | -0.9% | 4.0% | 79.4µM* | ?
COCCCNC(=O)c1ccc2c3c(onc13)-c1ccccc1C2=O | -12.6% | 7.5% | 44.7µM* | ? | 5.7% | 44.7µM*
CCOc1ccc(NC(=O)c2ccc3c(SCC(=O)O)c4c(nc3c2)CCCC4)cc1 | 8.2% | 0.6% | -6.0% | 40.8% | -2.1% | ?
CCCn1c(N)c(C(=O)CSc2nc3ncc(Cl)cc3[nH]2)c(=O)n(C)c1=O | -19.8% | 28.2µM* | 1.3% | 0.9% | . | -4.3%
O=C(Nc1cccc(Cl)c1)c1cccc(N2C(=O)C3CC=CCC3C2=O)c1 (configuration not stated) | -17.9% | 25.1µM* | 1.6% | ? | 15.8µM* | -20.9%
CN(C)C(CNS(=O)(=O)c1cc([N+](=O)[O-])ccc1Cl)c1ccco1 (configuration not stated) | -31.2% | 0.3% | -15.5% | ? | . | 50.1µM*
CCC1=NN2C(=N)/C(=C/c3ccc(OS(=O)(=O)c4ccccc4)cc3)C(=O)N=C2S1 | -10.9% | 5.7% | -13.3% | 1.2% | ? | 44.7µM*
Cc1ccc(C(=O)Nc2nc3nc(-c4ccccc4)cc(=O)n3[nH]2)cc1 | 6.8% | 44.7µM* | 13.9% | -2.2% | 11.6% | 79.4µM*
Cc1ccc(C)n1-c1nnc(N2CCCC(C(=O)NCc3ccccc3)C2)s1 (configuration not stated) | -9.5% | 5.1% | 14.0% | 8.0% | 7.7% | .
COc1ccc2cc(C(=O)Nc3ccc(S(N)(=O)=O)cc3)sc(=O)c2c1OC | -11.9% | 2.6% | -21.2% | -39.9% | ? | -12.4%
O=C(COC(=O)C1CCC1)Nc1ncc(Cl)cc1Cl | -20.7% | . | -3.2% | ? | . | -4.9%
CC(=O)c1ccccc1NS(=O)(=O)c1cccc2nsnc12 | 79.4µM* | . | -10.2% | 44.7µM* | 25.1µM* | 50.1µM*
C/C(=N\NC(=O)c1cc2ccccc2cc1O)c1ccccn1 | -0.9% | -4.2% | 11.2% | -22.6% | 21.0% | -11.5%
Cn1cc(-c2cc3n(n2)CCC(=O)N3CCCC(=O)Nc2ccc(Cl)cc2)c2ccccc21 | 2.5%[60.1 µM] | 11.2% | 9.5% | 89.1µM* | ? | -11.0%
